Measured values reported in PubChem BioAssay (NCI).
The panel holds about 83,000 compounds, 20% with a hit somewhere; the sample as a whole holds those more often.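 Plates (96-well) were seeded with cells, treated with compound at one concentration, and incubated for 48 hours before percent growth was determined.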 Unmarked numbers belong to inactive results. Calls of active or inactive are those of the source. The calls were made as follows: active = growth percent below 10; inactive = the rest.

What was measured:
Assay in all cases: NCI-60 one-dose screen, 48 h (100 = growth as untreated, 0 = no growth, -100 = all killed)
Settings in all cases: 10 µM unless noted
NCI-H23 lung = tested on: NCI-H23 lung
NCI-H322M lung = tested on: NCI-H322M lung
HOP-62 NSCLC = tested on: HOP-62 NSCLC
NCI-H460 lung = tested on: NCI-H460 lung
HOP-92 NSCLC = tested on: HOP-92 NSCLC
NCI-H522 lung = tested on: NCI-H522 lung
A549/ATCC NSCLC = tested on: A549/ATCC NSCLC
786-0 renal = tested on: 786-0 renal
COLO 205 colon = tested on: COLO 205 colon
DU-145 prostate = tested on: DU-145 prostate
K-562 leukemia = tested on: K-562 leukemia
MALME-3M melanoma = tested on: MALME-3M melanoma
MDA-MB-231 breast = tested on: MDA-MB-231 breast
RXF 393 renal = tested on: RXF 393 renal
SF-268 CNS = tested on: SF-268 CNS
SF-295 CNS = tested on: SF-295 CNS
SF-539 CNS = tested on: SF-539 CNS
UACC-257 melanoma = tested on: UACC-257 melanoma
M14 melanoma = tested on: M14 melanoma

SMILES | growth (NCI-H23 lung) | growth (NCI-H322M lung) | growth (HOP-62 NSCLC) | growth (NCI-H460 lung) | growth (HOP-92 NSCLC) | growth (NCI-H522 lung) | growth (A549/ATCC NSCLC) | growth (786-0 renal) | growth (COLO 205 colon) | growth (DU-145 prostate) | growth (K-562 leukemia) | growth (MALME-3M melanoma) | growth (MDA-MB-231 breast) | growth (RXF 393 renal) | growth (SF-268 CNS) | growth (SF-295 CNS) | growth (SF-539 CNS) | growth (UACC-257 melanoma) | growth (M14 melanoma)
Cc1ccc2c(n1)C(=O)C(Br)=C(CC(C)C)C2=O | 98.6% | 96.5% | 97.1% | 105% | 80.4% | 67.7% | 90.8% | 96.3% | 78.5% | 109% | 33.8% | 99.7% | 91.4% | 102% | 96.2% | 102% | 97.7% | 85.1% | 102%
Nc1ncnc2c1C(c1ccc(Br)cc1)c1sc3c(F)cccc3c1O2 (configuration not stated) | 88.5% | 95.9% | 90.1% | 92.1% | 91.7% | 84.2% | 99.3% | 99.9% | 106% | 102% | 99.1% | 127% | 79.7% | 104% | 98.9% | 102% | 102% | 114% | 103%
CCc1ccccc1-n1c(-c2ccc(OC)cc2)cc(-c2ccc(OC)cc2)c(C#N)c1=O | 73.8% | 82.2% | 67.5% | 85.5% | 5.54% (active) | 73.8% | 100% | 33.7% | 132% | 98.6% | 108% | 99.6% | 62% | 32.2% | 51.9% | 55.1% | 23% | 111% | 100%
C[PH+](c1nc2ccccc2nc1[PH+](C)C(C)(C)C)C(C)(C)C.C[PH+](c1nc2ccccc2nc1[PH+](C)C(C)(C)C)C(C)(C)C.[Au+].[Cl-] (configuration not stated) | -90.2% (active) | -94% (active) | -94.3% (active) | -85.5% (active) | -81.5% (active) | -88.7% (active) | -73.8% (active) | -96.6% (active) | -100% (active) | -99.5% (active) | 1.72% (active) | -67.1% (active) | -90.3% (active) | -87.9% (active) | -91% (active) | -88% (active) | -91.6% (active) | -88.3% (active) | -100% (active)
CS(=O)(=O)c1ccc(-c2cnn3ccc(-c4cccc(S(=O)(=O)C5CC5)c4)nc23)cc1 | 56.8% | 57.9% | 48.7% | 43.7% | 41.9% | 31.5% | 45% | 61.3% | 64.3% | 61.7% | 78% | 50.2% | 53% | 22.2% | 45.5% | 56.9% | 60.8% | 58.3% | 64.3%
O=S(=O)(NCCNc1nccc(-c2c(-c3ccc(F)c(O)c3)nc3sccn23)n1)c1ccc(O)cc1 | 54.6% | 70.8% | 78.7% | 40% | 47.7% | 25.4% | 35.3% | 49.6% | 34.7% | 43.8% | 28.9% | 31% | 45.6% | 25.8% | 37% | 60.2% | 81.2% | 58.9% | 27.2%
COC12C=C/C(=C(/C(=O)OCc3ccncc3)C(=O)CCCCCCCCC3(OC)C=C/C(=C(/C(=O)OCc4ccncc4)C(=O)CCCCCCCC1)O3)O2 | -61.1% (active) | -63.2% (active) | 16.7% | 1.88% (active) | -48.9% (active) | -41% (active) | 9.15% (active) | -50.9% (active) | -25% (active) | -60.7% (active) | -4.08% (active) | -67.7% (active) | 1.77% (active) | -82.7% (active) | -28% (active) | -23.8% (active) | -60.1% (active) | -29.6% (active) | -24.4% (active)
Cc1[nH]c(C(=O)Nc2ccc(C(=O)N3CCN(c4cc5c(cc4F)c(=O)c(C(=O)O)cn5C4CC4)CC3)cc2OC(C)C)c(Cl)c1Cl | 78.4% | 90.3% | 97.8% | 8.48% (active) | 46.5% | 82.1% | 38.4% | 79.8% | 114% | 87.2% | 56.4% | 89% | 80.3% | 82.4% | 78.1% | 81.4% | 75.3% | 82.5% | 73.2%
